Among the test systems are CDK4-cyclinD3; CDK4; CDK5; CDK7; CDK8; CDK9; CDKL1; CDKL2; CDKL3; CDKL5; CHEK1; CHEK2; CIT; CLK1; CLK2; CLK3; CLK4; CSF1R-autoinhibited; CSF1R; CSK.
Holding throughout (settings): concentration: 1 μM, replicates: in singlicate; n = 1
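Also: KINOMEscan kinase panel screen.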

`Cc1nnc(-c2ccc(C)c(-c3ccc(C(=O)Nc4ccc(NS(C)(=O)=O)cc4)cc3)c2)o1` [GW702865]: the “%Inh” value was determined as 0% with CDK4-cyclinD3; 0% with CDK4; 0% in the assay on CDK5; 0% with CDK7; 28% in the assay with CDK8; 0% with CDK9. Besides, the “%Inh” value stood at 5% in the assay with CDKL1; 18% in the assay with CDKL2; 0% in the assay on CDKL3; 0% with CDKL5; 0% with CHEK1; 30% in the assay on CHEK2. Moreover, the “%Inh” value with CIT worked out at 7%; in the assay with CLK1, 2%; in the assay with CLK2, 0%; in the assay on CLK3 it was 2%; in the assay on CLK4, 0%; in the assay with CSF1R-autoinhibited, 37%. Further, the “%Inh” value turned out to be 1% in the assay on CSF1R and 0% with CSK.

In the case of `Cl.Nc1ncnc2occ(-c3ccc(NC(=O)Nc4cc(C(F)(F)F)ccc4F)cc3)c12` [SB-707548], the “%Inh” value in the assay on CDK4-cyclinD3 is 11%; with CDK4, 2%; with CDK5, 59%; in the assay with CDK7 it was 97.8%; in the assay with CDK8, 100%; in the assay with CDK9, 78%. For the same compound, the “%Inh” value with CDKL1 came to 7%; in the assay with CDKL2, 74%; with CDKL3 it was 95%; in the assay on CDKL5, 0%; in the assay on CHEK1, 6%; with CHEK2, 45%. Also, the “%Inh” value is 82% with CIT; 69% in the assay on CLK1; 11% in the assay on CLK2; 13% in the assay with CLK3; 69% in the assay with CLK4; 90.7% with CSF1R-autoinhibited. The “%Inh” value in the assay with CSF1R is reported as 99.9%; in the assay on CSK it was 20%.

On to `CN1c2ccc(CNc3ccc(F)cc3)cc2-c2c(cnn2C)S1(=O)=O`, for which the “%Inh” value in the assay on CDK4-cyclinD3, in the assay on CDK4, in the assay with CDK5, in the assay with CDK7, with CDK8 and with CDK9 was 0% throughout. The “%Inh” value is 9% with CDKL1; 0% with CDKL2; 0% with CDKL3; 0% in the assay with CDKL5; 0% in the assay with CHEK1; 0% in the assay on CHEK2. Moreover, the “%Inh” value with CIT is recorded as 1%; with CLK1 it was 0%; in the assay with CLK2, 11%; with CLK3, 0%; in the assay with CLK4, 17%; in the assay with CSF1R-autoinhibited it was 1%. The “%Inh” value with CSF1R and in the assay on CSK was 0% throughout.

Turning to `COc1cc(Nc2nccc(N3CCC(NC(=O)c4cccc(NC(C)=O)c4)C3)n2)cc(OC)c1OC` (centres unmarked) [GSK1379754], the “%Inh” value with CDK4-cyclinD3 was 0%; with CDK4 it was 12%; with CDK5 it was 0%; in the assay on CDK7, 9%; in the assay on CDK8 it was 33%; with CDK9 it was 0%. For the same compound, the “%Inh” value was determined as 0% with CDKL1; 22% in the assay with CDKL2; 0% in the assay with CDKL3; 4% in the assay with CDKL5; 0% in the assay on CHEK1; 19% in the assay with CHEK2. Further, the “%Inh” value in the assay with CIT is on record as 23%; in the assay on CLK1, 10%; with CLK2 it was 3%; in the assay on CLK3, 0%; with CLK4 it was 13%; in the assay with CSF1R-autoinhibited, 0%. Also, the “%Inh” value in the assay on CSF1R is 38%; in the assay with CSK, 0%.

On to `Cc1c2ccc(N(C)c3ccnc(Nc4cccc(S(N)(=O)=O)c4)n3)cc2nn1Cc1ccccc1.Cl.Cl` [GW787226], for which the “%Inh” value with CDK4-cyclinD3 stood at 0%; in the assay on CDK4 it was 2%; in the assay with CDK5, 0%; in the assay on CDK7, 3%; in the assay with CDK8 it was 0%; in the assay on CDK9, 3%. The “%Inh” value in the assay with CDKL1 was determined as 0%; in the assay with CDKL2, 39%; with CDKL3, 10%; with CDKL5 it was 0%; in the assay with CHEK1, 0%; with CHEK2, 8%. Moreover, the “%Inh” value in the assay on CIT turned out to be 6%; with CLK1 it was 0%; in the assay with CLK2, 12%; in the assay on CLK3, 0%; in the assay on CLK4 it was 0%; in the assay with CSF1R-autoinhibited, 64%. Moreover, the entries for the “%Inh” value in the assay with CSF1R and with CSK were 100% and 9%, respectively.

For the compound `Cc1ccc(C(=O)NCC(N)=O)cc1-n1c(C)cc(OCc2ccc(F)cc2F)c(Br)c1=O`, the “%Inh” value in the assay on CDK4-cyclinD3 amounted to 0%; in the assay on CDK4 it was 0%; in the assay on CDK5 it was 0%; in the assay on CDK7, 0%; with CDK8, 8%; in the assay on CDK9, 0%. Besides, the “%Inh” value in the assay on CDKL1 came to 44%; in the assay with CDKL2 it was 3%; in the assay with CDKL3, 9%; in the assay with CDKL5 it was 0%; in the assay with CHEK1, 17%; in the assay on CHEK2, 9%. Besides, the “%Inh” value is 8% in the assay with CIT; 0% with CLK1; 0% in the assay on CLK2; 3% with CLK3; 12% with CLK4; 0% with CSF1R-autoinhibited. For the same compound, the “%Inh” value is given as 16% in the assay with CSF1R and 0% in the assay on CSK.

Regarding `O=c1cc(N2CCOCC2)nc2n(Cc3cccc(C(F)(F)F)c3)ccn12` [GSK2297543], the “%Inh” value is recorded as 7% in the assay with CDK4-cyclinD3; 12% in the assay on CDK4; 0% in the assay on CDK5; 0% in the assay with CDK7; 16% in the assay on CDK8; 0% in the assay with CDK9. Moreover, the “%Inh” value came to 0% with CDKL1; 20% in the assay on CDKL2; 0% with CDKL3; 0% in the assay on CDKL5; 0% in the assay with CHEK1; 0% in the assay on CHEK2. In addition, the “%Inh” value in the assay with CIT was found to be 27%; with CLK1, 17%; in the assay with CLK2, 20%; in the assay on CLK3, 0%; in the assay on CLK4, 6%; in the assay on CSF1R-autoinhibited it was 0%. Further, the “%Inh” value in the assay with CSF1R and in the assay on CSK was 0% each time.

Consider `Cc1c(Cn2c(C)nn3c(=O)cc(N4CCOC(C)C4)nc23)cccc1C(F)(F)F` (centres unmarked) [GSK2344444], for which the “%Inh” value with CDK4-cyclinD3 is given as 0%; with CDK4, 25%; in the assay on CDK5, 0%; in the assay with CDK7, 0%; with CDK8, 0%; in the assay on CDK9, 2%. Also, the “%Inh” value in the assay with CDKL1 was 0%; with CDKL2, 4%; in the assay with CDKL3 it was 0%; with CDKL5, 0%; with CHEK1 it was 10%; with CHEK2, 0%. In addition, the “%Inh” value with CIT is reported as 9%; in the assay with CLK1, 29%; with CLK2, 0%; in the assay on CLK3, 0%; in the assay on CLK4, 13%; with CSF1R-autoinhibited, 0%. Moreover, the “%Inh” value in the assay with CSF1R and in the assay with CSK was 0% throughout.

For the compound `O=c1cc(N2CCOCC2)nc2n(Cc3cccc4ccccc34)ccn12` [GSK2333389], the “%Inh” value is given as 0% in the assay with CDK4-cyclinD3; 0% in the assay on CDK4; 0% with CDK5; 0% with CDK7; 13% in the assay with CDK8; 1% with CDK9. The “%Inh” value was 0% in the assay with CDKL1; 4% in the assay on CDKL2; 0% in the assay with CDKL3; 0% in the assay on CDKL5; 20% in the assay on CHEK1; 0% with CHEK2. Moreover, the “%Inh” value with CIT is recorded as 9%; in the assay with CLK1, 48%; with CLK2, 3%; in the assay with CLK3, 0%; in the assay on CLK4, 31%; in the assay on CSF1R-autoinhibited, 0%. Besides, the entries for the “%Inh” value in the assay with CSF1R and in the assay with CSK were 4% and 0%, respectively.

As for `CCc1nc(-c2cccc(C)c2)c(-c2ccnc(NCc3ccccc3)c2)s1`, the “%Inh” value was 0% in the assay with CDK4-cyclinD3; 0% in the assay on CDK4; 0% in the assay on CDK5; 0% in the assay on CDK7; 0% in the assay with CDK8; 1% with CDK9. For the same compound, the “%Inh” value in the assay on CDKL1 came out at 13%; with CDKL2, 0%; in the assay with CDKL3, 2%; in the assay on CDKL5 it was 0%; in the assay with CHEK1 it was 0%; in the assay on CHEK2 it was 10%. Further, the “%Inh” value came out at 29% in the assay with CIT; 0% in the assay on CLK1; 11% in the assay with CLK2; 0% in the assay on CLK3; 0% with CLK4; 0% in the assay with CSF1R-autoinhibited. The “%Inh” value in the assay on CSF1R was found to be 6%; in the assay with CSK, 0%.

Values taken from PMC5540273 (PLoS ONE, 2017).
